SMILES strings stand for the structures.

By viability is commonly meant a read-out of living cells in per cent, often relative to untreated cells.

The assay can be described thus: reversal of MRP1-mediated doxorubicin resistance, pilot screen, H69AR cells, doxorubicin co-treatment (AID 601). The note with it: H69AR cells, CellTiter-Glo, 72 h; compound alone cytotoxicity; at 10 µM.
Consider `Cn1c2c(c(=O)[nH]c1=O)C(NC(=O)c1ccco1)(C(F)(F)F)C(=O)N2` (stereo not given), for which the viability is 96.5%.

For the compound `c1ccc(CSCc2cn3ccsc3n2)cc1`, the viability was 99.1%.

As for `CCCn1c(SCC(=O)Nc2cc(C)on2)nc2c1c(=O)n(C)c(=O)n2C`, the viability stood at 100%.

As for `CCN(CC)C(=O)C1CCC(CNS(=O)(=O)c2cccc3cccnc23)CC1` (stereo not given), the viability was determined as 99.2%.

Turning to `CC(C)OC(=O)CSc1nnnn1-c1ccc2c(c1)OCCO2`, the viability amounted to 88.6%.

`Cc1ccc(OCC(=O)N2CCN(C(=O)CCC3CCCC3)CC2)cc1`: the viability was 86.6%.

For `CC1(C)CC(=O)C(C=Nc2ccncc2)=C(O)C1`, the viability came to 106%.

On to `CCCCN(CC)S(=O)(=O)N1CCC(C(=O)NCc2ccc(F)cc2)CC1`, for which the viability was 101%.

As for `CCOC(=O)C1(C(=O)OCC)C(c2ccccc2)CC(O)N1C(C)=O` (stereo not given), the viability worked out at 86.2%.

Regarding `CCOc1ccccc1N(C(=O)c1ccco1)C(C(=O)NC1CCCC1)c1cccnc1` (stereo not given), the viability was 90.5%.

As for `Cc1ccc(CNC(=O)C2CC(=O)OC23CCCC3)c(C)c1` (stereo not given), the viability came to 106%.

Regarding `Cc1ccc(-c2nnc(-c3ccc(Br)cc3)o2)o1`, the viability was determined as 86.1%.

Consider `COC(=O)CSc1nc2sc3c(c2c(=O)n1C1CCCCC1)CCN(C)C3`, for which the viability is 95%.

Consider `CCOC(=O)Cc1csc(NC(=O)CSc2nnc(C(C)C)n2CC)n1`, for which the viability was found to be 89.8%.

Regarding `CCOC(=O)Cn1nnnc1CN(Cc1ccc(OC)cc1)Cc1cc2cc(C)cc(C)c2[nH]c1=O`, the viability was 89.4%.

For `CC(=O)CCc1ccc(OCCCCn2cncn2)cc1`, the viability is 92.9%.

`COc1ccc(CC(=O)OCn2nnc3ccccc3c2=O)cc1`: the viability is 98%.

On to `CC(=O)Nc1sc2c(c1C#N)CCCCC2`, for which the viability amounted to 95.6%.

As to `Cc1ccccc1-c1nc(CS(=O)(=O)CC(=O)N(C)C2CCCCC2)c(C)o1`, the viability came out at 92.7%.

For the compound `COCCn1c(CN(Cc2ccccc2)Cc2ccccc2)nc2c1c(=O)n(C)c(=O)n2C`, the viability is 81.2%.

`Cn1c(SCc2ccccc2)nnc1C1CCCNC1` (stereo not given): the viability stood at 90.8%.

In the case of `COc1cccc(N(C(=O)c2ccco2)C(C(=O)NC2CCCC2)c2ccc(N(C)C)cc2)c1` (stereo not given), the viability turned out to be 91.8%.

For the compound `O=C(CCSc1ccccc1)Nc1ccc(S(=O)(=O)N2CCOCC2)cc1`, the viability was determined as 104%.

With `Cc1cc(Nc2ccccc2F)n2ncnc2n1`, the viability came to 97.1%.

Turning to `CCOP(=O)(c1ccc(N(C)C)cc1)C(O)c1c(Cl)cccc1Cl` (stereo not given), the viability was 90.1%.

Consider `CCN1CCN(c2c(Cl)cccc2NC(=O)c2ccc3c(c2)OCCO3)CC1`, for which the viability worked out at 81.7%.

Consider `CC1CN(c2nc3ccccc3nc2C(C#N)C(=O)OC2CCCCC2)CC(C)O1` (stereo not given), for which the viability was found to be 96.1%.

Regarding `CCOc1cc(NC(=O)c2ccccn2)c(OCC)cc1NC(=O)CC(C)C`, the viability was found to be 89%.

As for `C(#Cc1ccccc1)Cn1nnc2ccccc21`, the viability came out at 83.1%.

Regarding `Cn1cccc1Cc1nnc(SCC(N)=O)n1-c1ccc(F)cc1`, the viability stood at 99.8%.

For the compound `Cn1c(=O)c2c(-c3ccncc3)c3c(nc2n(C)c1=O)-c1ccccc1C3=O`, the viability turned out to be 95%.

As for `CCCCOC(=O)CSc1nc2c(cc1C#N)C(=O)CC(C)(C)C2`, the viability came to 78.8%.

As to `COCCN(C(=O)CNC(=O)c1ccco1)C(C(=O)NC1CCCCC1)c1cccc(OC)c1` (stereo not given), the viability turned out to be 102%.

With `CCCCCn1c2nc3ccccc3nc2c2c(=O)n(CC(C)C)cnc21`, the viability was determined as 87.3%.

Turning to `CCOC(=O)c1sc2nc(SCC#N)n(CCCN3CCCC3=O)c(=O)c2c1C`, the viability came to 75.8%.

For `COc1ccc(N2C(=O)C3C4C=CC(C4)C3C2=O)nn1` (stereo not given), the viability was 99.2%.

Turning to `Clc1cccc(-c2nn3c(Cn4cnc5ccccc54)nnc3s2)c1`, the viability was 94.9%.

Regarding `O=C(O)C1CCCN1c1ncnc2c1oc1ccccc12` (stereo not given), the viability was 92.3%.

On to `O=C(NCCSCc1ccco1)Nc1cccc(Cl)c1`, for which the viability is 86.3%.

In the case of `CCSc1nc2c(c(=O)n(C)c(=O)n2C)n1Cc1ccc(Cl)cc1`, the viability stood at 83%.

The record behind these values is PubChem BioAssay.
